Test results: PubChem BioAssay
The source made the active and inactive calls.

Columns and labels:
[1] = system: Plasmodium falciparum Sir2 (PF13_0152, Sir2A); assay: Plasmodium falciparum Sir2A binding compounds – biochemical, small-molecule microarray, 635 nm fluorescence, primary screen (AID 1098); conditions: fluorescence 635 nm, higher = more signal;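 note: score merges spot fluorescence intensity with its signal-to-noise ratio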
[2] = probe aDKK1 binding to arrayed compounds – biochemical, biotinylated probe, 635/667 nm fluorescence, primary screen (AID 1099); conditions: small-molecule microarray, higher = more signal;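 note: score merges 667nm spot fluorescence with signal to noise across triplicate slides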
[3] = probe aCHRDL2 binding to arrayed compounds – biochemical, biotinylated probe, 635/667 nm fluorescence, primary screen (AID 1100); conditions: small-molecule microarray, higher = more signal
[4] = change in splice reporter luminescence, either direction, cell-based, HEK293, spliceosome inhibition project, primary screen (AID 1101); conditions: HEK293 splicing luciferase reporter, 24 h, higher = more signal, called active from +8 up or from −8 down;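 note: HEK293 cells carrying a splicing-competent luciferase reporter gene; test concentration not given here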
[5] = biological target: Fibroblast growth factor 10 (Homo sapiens) (UniProt O15520); assay: compounds binding fibroblast growth factor 10 – biochemical, small-molecule microarray, 635 nm fluorescence, primary screen (AID 1102); conditions: FGF10 binding, fluorescence 635 nm, higher = more signal
[6] = system: glycogen synthase kinase-3 (GSK3A per assay name; protocol says GSK3B); assay: compounds binding glycogen synthase kinase-3 – biochemical, small-molecule microarray, 635 nm fluorescence, GSK3A, primary screen (AID 1103); conditions: fluorescence 635 nm, higher = more signal; note: the record names both GSK3A and GSK3B
[7] = biological target: Epidermal growth factor receptor (Homo sapiens) (UniProt P00533); assay: compounds binding epidermal growth factor receptor – biochemical, small-molecule microarray, 635 nm fluorescence, primary screen (AID 1104); conditions: EGFR binding, higher = more signal;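 note: score merges 667 nm emission intensity with spot signal to noise over triplicate slides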
[8] = biological target: Follistatin-related protein 3 (Homo sapiens) (UniProt O95633); assay: compounds binding follistatin-related protein 3 – biochemical, small-molecule microarray, 635 nm fluorescence, primary screen (AID 1105); conditions: FSTL3 binding, higher = more signal;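 note: score merges emission near 667 nm and signal to noise per printed spot across three slides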
[9] = biological target: Dickkopf-related protein 1 (Homo sapiens) (UniProt O94907); assay: small molecules binding DKK1 protein – biochemical, small-molecule microarray, 635 nm fluorescence scan, primary screen (AID 1106); conditions: higher = more signal;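 note: score merges emission near 667 nm with signal to noise over three replicate slides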
[10] = system: Inhibin beta A chain (activin A); assay: small molecules binding activin A – biochemical, small-molecule microarray, 635 nm fluorescence scan, primary screen (AID 1107); conditions: INHBA, higher = more signal;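 note: mouse activin A protein probed at 4.33 µg/mL on printed slides; score merges bound-protein fluorescence near 667 nm with spot signal-to-noise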
[11] = system: Human papillomavirus type 1a protein E7 (residues 44-93); assay: small molecules binding HPV E7 44-93 – biochemical, small-molecule microarray, residues 44-93, 635 nm fluorescence, primary screen (AID 1108); conditions: fluorescence 635 nm, higher = more signal;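 note: E7 fragment applied at 1 µg/mL in TBST for 1 h at 4 C; score combines spot fluorescence with its signal to noise ratio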
[12] = hepatitis C replication reporter changes, two-sided – Huh7 cells, luciferase reporter, HCV replication inhibitor project, primary screen (AID 1109); conditions: Huh7 HCV replicon luciferase reporter, 48 h; higher = more signal;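 note: huh7 hepatoma cells harbouring a luciferase neomycin HCV replicon reporter; luciferase luminescence as measure of HCV replicon replication; test concentration not given here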
[13] = biological target: Left-right determination factor 2 (Homo sapiens) (UniProt O00292); assay: small molecules binding LEFTY2 protein – biochemical, small-molecule microarray, 635 nm fluorescence scan, primary screen (AID 1110); conditions: higher = more signal
[14] = biological target: Calmodulin-1 (Homo sapiens) (UniProt P0DP23); assay: small molecules binding calmodulin-1 with EGTA – biochemical, small-molecule microarray, Cy5-labelled CALM1, profiling panel (AID 1111); conditions: Cy5-CALM1 binding fluorescence, higher = more signal;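 note: labelled calmodulin applied in Tris saline Tween buffer holding calcium plus EGTA and DTT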
[15] = biological target: Calmodulin-1 (Homo sapiens) (UniProt P0DP23); assay: small molecules binding Ca-loaded calmodulin-1 – biochemical, small-molecule microarray, Cy5-labelled CALM1, plus calcium, artefact control for SMM control-protein annotation, profiling panel (AID 1112); conditions: Cy5-CALM1 binding fluorescence, higher = more signal;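 note: score merges spot fluorescence with signal to noise from triplicate slides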
[16] = probe aWnt5a binding to arrayed compounds – biochemical, biotinylated probe, 635/667 nm fluorescence, primary screen (AID 1113); conditions: small-molecule microarray, higher = more signal;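 note: score merges 667 nm fluorescence intensity with signal-to-noise per printed feature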
[17] = probe aShh binding to arrayed compounds – biochemical, biotinylated probe, 635/667 nm fluorescence, primary screen (AID 1114); conditions: small-molecule microarray, higher = more signal;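 note: probe is biotin-labelled aShh protein from a stem cell growth factor screen; measures binding of labelled protein to compounds printed on the slide; score merges feature fluorescence at 667 nm with signal-to-noise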
[18] = probe aNog binding to arrayed compounds – biochemical, biotinylated probe, 635/667 nm fluorescence, primary screen (AID 1115); conditions: small-molecule microarray, higher = more signal;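 note: probe is biotinylated aNog protein used at 0.15 µg/mL for 1 h at 4 C; z-score combines 667 nm fluorescence of each spot with its signal to noise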
[19] = biological target: Torsin-1A-interacting protein 1 (Homo sapiens) (UniProt Q5JTV8); assay: compound microarray binding of lysate hLAP1 – cell lysate, small-molecule microarray, COS7 lysate, 635/667 nm fluorescence, primary screen (AID 1116); conditions: 635 nm fluorescence, higher = more signal
[20] = biological target: Alpha-bungarotoxin (Bungarus multicinctus) (UniProt P60615); assay: compounds binding labelled alpha-BTX control protein – biochemical, small-molecule microarray, Alexa647 label, 635/667 nm fluorescence, artefact control for SMM control protein annotation, profiling panel (AID 1117); conditions: alpha-BTX-A647 binding fluorescence, higher = more signal
Alpha-bungarotoxin (Bungarus multicinctus), sequence (P60615 whole entry, looked up): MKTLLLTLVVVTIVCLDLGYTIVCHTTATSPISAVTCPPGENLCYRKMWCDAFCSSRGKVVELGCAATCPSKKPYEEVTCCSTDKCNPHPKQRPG

Follistatin-related protein 3 (Homo sapiens), sequence (O95633 whole entry, looked up): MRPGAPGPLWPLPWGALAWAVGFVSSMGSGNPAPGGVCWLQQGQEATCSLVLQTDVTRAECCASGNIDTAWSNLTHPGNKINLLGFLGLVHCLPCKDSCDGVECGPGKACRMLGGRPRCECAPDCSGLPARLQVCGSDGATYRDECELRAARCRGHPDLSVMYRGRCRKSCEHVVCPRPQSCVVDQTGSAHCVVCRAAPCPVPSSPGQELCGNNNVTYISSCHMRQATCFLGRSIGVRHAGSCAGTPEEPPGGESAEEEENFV
Left-right determination factor 2 (Homo sapiens), sequence (O00292 whole entry, looked up): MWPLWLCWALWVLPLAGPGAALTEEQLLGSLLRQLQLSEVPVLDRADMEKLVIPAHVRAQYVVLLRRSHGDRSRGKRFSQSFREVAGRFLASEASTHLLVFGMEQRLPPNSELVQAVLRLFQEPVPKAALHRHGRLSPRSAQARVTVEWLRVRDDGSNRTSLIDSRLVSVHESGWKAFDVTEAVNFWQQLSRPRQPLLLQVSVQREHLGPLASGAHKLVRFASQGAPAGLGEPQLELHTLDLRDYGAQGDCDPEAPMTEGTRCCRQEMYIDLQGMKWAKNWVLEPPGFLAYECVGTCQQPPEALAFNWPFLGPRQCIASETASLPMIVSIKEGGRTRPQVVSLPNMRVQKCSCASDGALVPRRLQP
Torsin-1A-interacting protein 1 (Homo sapiens), sequence (Q5JTV8 whole entry, looked up): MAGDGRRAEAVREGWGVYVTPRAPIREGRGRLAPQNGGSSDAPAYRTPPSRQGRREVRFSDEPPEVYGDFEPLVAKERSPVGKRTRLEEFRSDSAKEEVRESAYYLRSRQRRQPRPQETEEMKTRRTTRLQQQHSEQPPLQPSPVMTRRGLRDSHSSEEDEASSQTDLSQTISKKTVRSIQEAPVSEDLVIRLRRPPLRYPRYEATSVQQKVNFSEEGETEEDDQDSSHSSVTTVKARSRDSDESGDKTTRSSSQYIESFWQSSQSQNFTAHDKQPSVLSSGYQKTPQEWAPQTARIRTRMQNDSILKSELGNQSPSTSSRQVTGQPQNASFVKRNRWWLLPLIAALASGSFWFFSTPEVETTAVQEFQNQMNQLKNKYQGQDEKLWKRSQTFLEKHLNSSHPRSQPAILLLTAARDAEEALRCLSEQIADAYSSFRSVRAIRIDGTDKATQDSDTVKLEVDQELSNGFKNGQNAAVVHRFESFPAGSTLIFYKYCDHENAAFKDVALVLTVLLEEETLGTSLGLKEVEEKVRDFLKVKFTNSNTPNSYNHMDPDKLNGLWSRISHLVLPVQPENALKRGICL
Epidermal growth factor receptor (Homo sapiens), sequence (P00533 whole entry, looked up): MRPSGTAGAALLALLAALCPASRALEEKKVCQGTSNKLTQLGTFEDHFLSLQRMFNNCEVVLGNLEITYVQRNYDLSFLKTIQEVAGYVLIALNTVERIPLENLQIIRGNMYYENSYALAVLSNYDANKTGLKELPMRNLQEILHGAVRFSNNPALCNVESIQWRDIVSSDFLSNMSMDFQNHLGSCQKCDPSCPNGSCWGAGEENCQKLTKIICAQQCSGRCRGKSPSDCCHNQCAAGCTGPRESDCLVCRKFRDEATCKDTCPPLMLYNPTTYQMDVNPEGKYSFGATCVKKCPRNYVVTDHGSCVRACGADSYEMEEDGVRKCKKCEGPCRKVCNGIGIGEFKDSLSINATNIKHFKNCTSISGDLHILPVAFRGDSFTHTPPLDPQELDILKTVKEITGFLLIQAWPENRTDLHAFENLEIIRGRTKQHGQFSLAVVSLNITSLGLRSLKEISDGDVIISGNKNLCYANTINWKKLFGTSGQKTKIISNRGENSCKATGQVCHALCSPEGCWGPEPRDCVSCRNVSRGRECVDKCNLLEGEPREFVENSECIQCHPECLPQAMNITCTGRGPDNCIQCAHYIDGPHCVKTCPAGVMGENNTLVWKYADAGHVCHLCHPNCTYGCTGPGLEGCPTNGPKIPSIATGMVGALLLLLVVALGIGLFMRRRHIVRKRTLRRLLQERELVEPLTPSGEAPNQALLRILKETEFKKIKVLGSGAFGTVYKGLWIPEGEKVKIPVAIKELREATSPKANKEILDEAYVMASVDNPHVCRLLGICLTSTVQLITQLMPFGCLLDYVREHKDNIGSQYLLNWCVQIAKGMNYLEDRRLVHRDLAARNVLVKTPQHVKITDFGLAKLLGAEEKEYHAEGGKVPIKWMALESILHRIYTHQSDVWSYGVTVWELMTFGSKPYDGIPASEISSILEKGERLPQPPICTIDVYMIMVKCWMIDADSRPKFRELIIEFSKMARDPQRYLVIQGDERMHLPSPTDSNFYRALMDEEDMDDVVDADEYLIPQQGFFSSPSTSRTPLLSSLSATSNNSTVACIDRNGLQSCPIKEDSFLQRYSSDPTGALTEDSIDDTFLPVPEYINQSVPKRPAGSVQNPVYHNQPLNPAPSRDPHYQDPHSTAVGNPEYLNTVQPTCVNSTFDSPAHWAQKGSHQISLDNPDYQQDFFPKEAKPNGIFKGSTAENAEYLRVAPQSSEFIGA
Dickkopf-related protein 1 (Homo sapiens), sequence (O94907 whole entry, looked up): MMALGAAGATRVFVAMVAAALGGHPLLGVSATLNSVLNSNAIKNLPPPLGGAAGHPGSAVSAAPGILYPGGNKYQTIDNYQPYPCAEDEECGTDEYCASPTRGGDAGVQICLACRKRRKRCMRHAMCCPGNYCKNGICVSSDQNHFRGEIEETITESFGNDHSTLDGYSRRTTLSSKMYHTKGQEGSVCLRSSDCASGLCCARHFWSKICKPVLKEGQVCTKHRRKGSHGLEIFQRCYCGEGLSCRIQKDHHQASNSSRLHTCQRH
Fibroblast growth factor 10 (Homo sapiens), sequence (O15520 whole entry, looked up): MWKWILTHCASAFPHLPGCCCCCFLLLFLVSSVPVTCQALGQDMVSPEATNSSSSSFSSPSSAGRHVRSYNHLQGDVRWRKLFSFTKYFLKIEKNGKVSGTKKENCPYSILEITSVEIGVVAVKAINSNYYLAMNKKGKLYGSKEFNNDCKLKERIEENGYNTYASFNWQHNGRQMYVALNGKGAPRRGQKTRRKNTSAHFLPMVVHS

SMILES	composite z-score [1]	composite z-score [2]	composite z-score [3]	z-score [4]	composite z-score [5]	composite z-score [6]	composite z-score [7]	composite z-score [8]	composite z-score [9]	composite z-score [10]	composite z-score [11]	z-score [12]	composite z-score [13]	composite z-score [14]	composite z-score [15]	composite z-score [16]	composite z-score [17]	composite z-score [18]	composite z-score [19]	composite z-score [20]
C=CCN1C(=O)[C@]2(O[C@H](CCn3cc(CCO)nn3)[C@@H]([Si](C)(C)c3ccc(OC)cc3)[C@@H]2C)c2cc(NC(=O)c3ccc(OC)cc3)ccc21	0.799	0.717	0.794	0.0559 (inactive)	0.515	1.23	0.384	0.876	0.863	1.63	1.09	-3.44	0.774	0.289	0.336	-0.124	0.166	0.188	0.573	1.19
CCOC(=O)C1=CC[C@@H](c2ccc(-c3ccc(OCc4ccccc4)cc3)c(OC)c2)N(S(=O)(=O)c2ccc(C)cc2)[C@H]1c1ccccc1	1.13	0.583	0.721	-1.44 (inactive)	1.24	1.28	0.12	1.38	0.273	0.765	1.39	-1.76	0.4	1.64	0.126	0.0279	-0.0171	-0.226	0.373	1.27
COc1cccc([C@H]2N[C@H](C(=O)O)CC[C@@H]2C)c1	-0.406	-0.251	-0.136	-1.94 (inactive)	-0.401	0.0602	0.194	0.0151	0.0655	0.282	0.0991	0.53	0.0589	0.0938	0.334	-0.131	-0.458	-0.339	0.0026	0.396
C=C(CCCC)/C(=C/C[C@@H](OC(=O)c1ccncc1)c1ccc(CO)o1)c1cnc2ccccc2c1	0.201	0.144	-0.524	0.0419 (inactive)	1.48	1.32	1.36	1.62	1.53	1.82	-0.41	-1.13	1.48	1.38	-0.0149	0.0973	0.213	0.889	2.1	2.29
Cc1ccc(S[C@]2(C(=O)NC(C)C)CC(=O)N(Cc3cc(C(F)(F)F)cc(C(F)(F)F)c3)[C@@H]2c2ccc(CO)cc2I)cc1	-0.602	0.0628	0.892	-0.181 (inactive)	-0.816	-0.504	-1.36	-0.923	-1.27	-0.748	0.785	-0.563	-0.832	-0.502	-0.384	-0.132	0.0815	-0.036	-0.596	0.57
CCCC=C(CCC)[C@@H](NS(=O)(=O)c1ccc(C(F)(F)F)cc1)c1ccc(-c2ccccc2)cc1	0.163	0.888	0.83	-1.69 (inactive)	1.13	0.72	0.201	0.38	-0.112	0.835	1.32	-1.08	0.34	1.06	0.878	0.145	0.217	0.157	0.0541	0.709
CCOC(=O)C[C@H]1[C@H](OC(=O)c2cc3ccccc3oc2=O)[C@@H](NC(=O)c2ccc3ccccc3c2)c2cc(OCCCO)ccc2N1C(=O)c1ccc2ccccc2n1	0.209	0.0447	-0.19	-0.017 (inactive)	0.876	0.4	0.573	1.09	0.858	0.392	-0.0309	-1.15	0.57	-0.0337	-0.463	0.0554	-0.138	0.193	0.529	0.992
C[N+](C)(C)CCCCNC(=O)[C@H]1C[C@H]2C(=O)NCC(=O)N2[C@H]1c1cccc(OCCO)c1	1.59	0.0166	-0.335	0.589 (inactive)	1.45	1.29	1.09	1.49	1.84	0.747	0.296	-0.651	1.17	-1.68	-1.96	0.0618	0.147	-0.178	0.724	0.804
COc1ccc([Si](C)(C)[C@@H]2[C@@H](CC(=O)N(CCO)Cc3ccccc3)O[C@]3(C(=O)N(Cc4cccc(N5CCC5=O)c4)c4ccccc43)[C@H]2C)cc1	1.41	-0.163	-0.229	-0.732 (inactive)	1.07	0.583	0.475	0.875	0.313	0.552	0.411	-3.81	0.571	-0.0736	-0.322	-0.0718	-0.0709	-0.411	1.28	0.508
COC(=O)C[C@H]1O[C@]2(C(=O)N(Cc3ccccc3)c3ccc(I)cc32)[C@@H](C)[C@@H]1[Si](C)(C)c1ccc(OC)cc1	-0.237	0.19	0.533	-0.853 (inactive)	0.0095	-1.19	-0.398	-0.192	-0.524	0.413	-1.02	0.486	-0.0651	0.267	0.286	-0.0462	0.0062	-0.208	-0.267	0.13
C[C@H]1COC(=O)[C@H](Cc2ccccc2)NC(=O)[C@@H](C)COC(=O)[C@H](Cc2ccccc2)NC1=O	0.692	-0.165	-0.563	-1.67 (inactive)	0.632	0.847	0.485	0.897	1.11	-0.687	0.844	-0.0223	0.597	0.359	-0.589	-0.236	0.0711	-0.0026	1	0.856
